Active and inactive are the calls of the source. Calls follow the shape of the dose curve; as a rule, active = well fitted activation curve with a large enough effect; inconclusive = small, poorly fitted or top-dose-only effect; inactive = flat fitted curve, though single readings scatter.
Assay: Cellular Toxicity (caspase-3) Mesangial (AID 660);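 also: combined caspase 3 and 7 activity read by Caspase-Glo luminescence; cells exposed to compound for 16 h before the caspase read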
Details: mesangial cells, normalized: DMSO 0%, 100 µM tamoxifen 100%; series mostly up to 91.7 µM
Excerpt: NIH Chemical Genomics Center [NCGC]
NIH Molecular Libraries Screening Centers Network [MLSCN]
National Institutes of Environmental Health Sciences [NIEHS]
National Toxicology Program [NTP]
We have developed a 1536-well cell-based assay for quantitative high throughput screening (qHTS) against a number of cell lines to determine in vitro caspase 3/7 of small molecules. This particular assay uses the mesangial cell line which is derived from normal human renal glomeruli.
NCGC Assay Protocol Summary:
The Caspase-Glo 3/7 assay (Promega) is a homogeneous method to measure caspase-3 and caspase-7 activities in cultured cells. The quantitation of caspase 3/7 activity is based on the cleavage of a peptide-aminoluciferin substrate. After caspase cleaves the substrate the free aminoluciferin is liberated and serves as the substrate of luciferase, which generates the light. The luminescent signal is proportional to amount of caspase 3/7 activity present.
Using the Caspase-Glo 3/7 assay, the amount of caspase 3/7 activity was measured in the mesangial cell line with complete culture medium following compound treatment for 16 hours. The assay was performed in opaque white 1536-well plates. In the screen, tamoxifen and doxorubicin were used as positive controls. Library compounds were measured for their ability to cause the activation of caspase 3/7 in the cell line, as reflected by an increase in luminescence signal, in a concentration-dependent manner. Data were normalized to the controls for basal activity (DMSO only) and 100% stimulation (100 uM tamoxifen). AC50 values were determined from concentration-response data modeled with the standard Hill equation.
qHTS protocol for caspase 3/7 assay in mesangial cell line
[Step] [Parameter] [Value] [Description]
1. Reagent; 5 uL; 1000 mesangial cells/well
2. Time; 5 hr; 37 °C incubation
4. Controls; 23 nL; Tamoxifen 0.23 uM to 100 uM & doxorubicin 7.0 pM to 100 uM
5. Time; 16 hr; 37 °C incubation
6. Reagent; 5 uL; Caspase-Glo 3/7 reagent
7. Time; 20 min; Room Temperature
8. Detection; Luminescence; Viewlux plate reader
Keywords: caspase 3/7, apoptosis, mesangial cell line, luminescence, NTPHTS, NTPHTS_NCGC, NIEHS, EPA, DSSTox, MLSMR, MLSCN, NIH Roadmap, qHTS, NCGC

Compound | outcome
O=C1C=CC(=O)C=C1 | inactive
C[C@]12CCC(=O)C[C@@H]1CC[C@@H]1[C@@H]2CC[C@]2(C)[C@@H](O)CC[C@@H]12 | inactive
O=C/C=C/c1ccccc1 | inactive
[Cl-].[Cl-].[Hg+2] | inactive
COC1=CC(=O)O[C@@H](/C=C/c2ccccc2)C1 | inactive
O=Cc1ccco1 | inactive
ClC(Cl)(Cl)Cl | inactive
ClCC1CO1 (stereo unspecified) | inactive
CC(C)Nc1ccc(Nc2ccccc2)cc1 | inactive
O=C1CCO1 | inactive
ClC=C(Cl)Cl | inactive
[O]=[Cd] | inactive
CC(C)(C)c1cc(O)ccc1O | inactive
O=[N+]([O-])c1ccccc1 | inactive
S=C=S | inactive
C[C@H]1CC[C@@H]2[C@@H](C)[C@H]3[C@H](C[C@H]4[C@@H]5CC=C6CC(O[C@@H]7O[C@H](CO)[C@H](O)[C@H](O[C@@H]8O[C@H](CO)[C@@H](O)[C@H](O)[C@H]8O)[C@H]7O[C@H]7O[C@@H](C)[C@H](O)[C@@H](O)[C@H]7O)CC[C@]6(C)[C@H]5CC[C@]34C)N2C1 (stereo partly specified) | inactive

Compound | outcome
CCOC(=O)c1ccccc1C(=O)OCC | inactive
Oc1cc(Cl)c(Cl)cc1Cl | inactive
CCCCCl | inactive
O=C(O)C(Cl)(Cl)Cl | inactive
CC(C)CCON=O | inactive
CCCCCCCCOC(=O)c1ccccc1C(=O)OCCCCCCCC | inactive
COc1ccc2c(c1OC)C(=O)OC2C1c2cc3c(cc2CCN1C)OCO3 (stereo unspecified) | inactive
O=[N+]([O-])c1ccc(F)c([N+](=O)[O-])c1 | inactive
C=CCN=C=S | inactive
O=CC=O | inactive
C[C@H]1CCC[C@H](O)CCCCCc2cc(O)cc(O)c2C(=O)O1 | inactive
NNC(N)=O | inactive
Clc1ccccc1Cl | inactive
[O]=[Cr](=[O])([OH])[O][Cr](=[O])(=[O])[OH] | inactive
O=C1C2CC=CCC2C(=O)N1SC(Cl)(Cl)Cl (stereo unspecified) | inactive
